Laboratory results taken from PubChem BioAssay (NCI).
The panel holds about 83,000 compounds, 20% with a hit somewhere; the sample as a whole holds those more often.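 Values shown are percent growth following 48 h exposure of cells in 96-well plates to a single concentration of compound; below 10 was considered active.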 A number with no mark means an inactive call. Active and inactive are the calls of the source.

Key:
Test in all cases: NCI-60 one-dose screen, 48 h (100 = growth as untreated, 0 = no growth, -100 = all killed)
Conditions in all cases: 10 µM unless noted
[1] = test system: NCI-H23 lung
[2] = test system: NCI-H226 lung
[3] = test system: NCI-H322M lung
[4] = test system: HOP-62 NSCLC
[5] = test system: NCI-H460 lung
[6] = test system: HOP-92 NSCLC
[7] = test system: NCI-H522 lung
[8] = test system: A549/ATCC NSCLC
[9] = test system: 786-0 renal
[10] = test system: COLO 205 colon
[11] = test system: DU-145 prostate
[12] = test system: K-562 leukemia
[13] = test system: MALME-3M melanoma
[14] = test system: MDA-MB-231 breast
[15] = test system: RXF 393 renal
[16] = test system: SF-268 CNS
[17] = test system: SF-295 CNS
[18] = test system: SF-539 CNS
[19] = test system: UACC-257 melanoma
[20] = test system: M14 melanoma

| Compound | growth [1] | growth [2] | growth [3] | growth [4] | growth [5] | growth [6] | growth [7] | growth [8] | growth [9] | growth [10] | growth [11] | growth [12] | growth [13] | growth [14] | growth [15] | growth [16] | growth [17] | growth [18] | growth [19] | growth [20] |
| --- | --- | --- | --- | --- | --- | --- | --- | --- | --- | --- | --- | --- | --- | --- | --- | --- | --- | --- | --- | --- |
| COc1cc(/C=C/c2cc(/C=C/c3ccc(O)c(OC)c3)n(-c3ccc(Cl)cc3)c(=O)n2)ccc1O | 93.7% | 91.3% | 82% | 90.1% | 92.3% | 88.6% | 91.3% | 98.1% | 92.6% | 91.3% | 91.7% | 72.6% | 100% | 60.3% | 90.7% | 76.1% | 97.3% | 78.1% | 97% | 88.3% |
| Cc1ccc(-c2nc([P+](c3ccccc3)(c3ccccc3)c3ccccc3)c(N3CCOCC3)o2)cc1 | -9.72% (active) | -2.72% (active) | 7.88% (active) | -41.5% (active) | 3.34% (active) | -28.7% (active) | 0.415% (active) | 9.89% (active) | 15.9% | -70% (active) | 12.9% | 4.64% (active) | -18.8% (active) | -0.628% (active) | -1.34% (active) | 12.5% | -10.3% (active) | 19.3% | -4.98% (active) | 0.413% (active) |
| COc1ccc(-c2nc3c(c(C)nn3-c3ccc(F)cc3)c(=O)[nH]2)cc1 | 83.3% | 33.1% | 78.7% | 58.8% | 28.2% | 91.8% | 81.3% | 45.9% | 11% | 74% | 85% | 97.1% | 75.3% | 75.2% | 82.8% | 78.9% | 68.1% | 87% | 101% | 82.7% |
| Cc1csc(Nc2nc(-c3cccc(Br)c3)nc(C(Cl)(Cl)Cl)n2)n1 | 85.6% | 110% | -29.9% (active) | 34% | 9.54% (active) | 51.2% | 97.1% | 5.62% (active) | 75.2% | 4.32% (active) | -5.72% (active) | 84% | 98.8% | 15.5% | 20.2% | 78.1% | 20.7% | 41% | 60.6% | 86.4% |
| COc1ccc2[nH]c(-c3ccc(Cl)cc3)cc(=O)c2c1 | 94.5% | 97.6% | 92% | 104% | 100% | 88.6% | 86.7% | 96.3% | 88.3% | 105% | 105% | 97.4% | 98.6% | 95.6% | 111% | 98.2% | 97% | 99.9% | 98% | 95.1% |
| COc1ccc(C2(Cl)c3ccccc3N(c3ccccc3)c3ccccc32)cc1 | -14.8% (active) | -27.8% (active) | 9.96% (active) | 8.43% (active) | -55.2% (active) | -14.7% (active) | -3.22% (active) | 9.18% (active) | -48.8% (active) | -42.8% (active) | 16.8% | 8.99% (active) | -57% (active) | -23.8% (active) | -28.4% (active) | 15.4% | -36.6% (active) | -20.3% (active) | -41.5% (active) | -55.1% (active) |
| N#CC1=C(N)Oc2ccc3ccccc3c2C1c1ccccc1 (stereo not given) | 43.9% | 51.6% | 62.1% | 39.7% | 21.7% | 62.6% | 34.7% | 51% | 35.5% | 32.6% | 51.2% | 14.9% | 42.3% | 47% | 23.3% | 52.2% | 4.96% (active) | 11.4% | 61.7% | 13.6% |
| Oc1cccc2ccc(N/N=C/c3cc(CN4CCCCC4)c(O)c4ncccc34)nc12 | -10.8% (active) | -30% (active) | 25.5% | 1.83% (active) | -40.3% (active) | 36.9% | -16% (active) | -10.3% (active) | 5.33% (active) | 8.41% (active) | 24.1% | 13.1% | 19.1% | -4.71% (active) | 9.94% (active) | 12.6% | -5.38% (active) | 4.73% (active) | 13.4% | -24.8% (active) |
| CCCCCCCCNc1cccc2c1C(=O)c1ccccc1C2=O | 102% | 96.5% | 101% | 115% | 101% | 109% | 81.3% | 91.7% | 104% | 116% | 112% | 97.2% | 108% | 96.1% | 100% | 94.9% | 112% | 121% | 98.2% | 107% |
| COc1ccc(/C=C(\C#N)c2cc3ccccc3n2C(C)=O)cc1 | 88.3% | 102% | 94.6% | 93.3% | 92.4% | 99.2% | 70% | 83.5% | 96.9% | 97.3% | 99.7% | 25.1% | 83.8% | 82% | 88.3% | 97.3% | 84% | 93.8% | 99.6% | 70.7% |
| COc1ccc2c(c1)c(-c1nc(-c3cn(C)c4ncccc34)cs1)cn2CCCN1CCCCC1 | 79.4% | 67.1% | 80.3% | 74.9% | -40.4% (active) | 48.7% | 87.7% | 25.2% | -31.3% (active) | -65.8% (active) | 42.9% | -48.4% (active) | 81.1% | 44.2% | 65% | 76.6% | 91.6% | 43.9% | 96% | -85.2% (active) |
| COc1ccc(-c2c(-c3nc4ccc(N5CCOCC5)cc4[nH]3)[nH]c(C)c2C(C)=O)cc1 | 52.6% | 49.7% | 43.6% | 30.6% | 57.8% | 49.5% | 37.8% | 48.4% | 45.3% | 15.9% | 74.6% | 35.1% | 36.4% | 37.5% | 44.8% | 70.3% | 35.7% | 36.9% | 44.7% | 35.6% |
| CC(C)(C)c1cc(-n2c(-c3ccc(Cl)cc3)nc3cc(C(=O)Nc4ccc(Cl)cc4)ccc32)n[nH]1 | 32.8% | 73.9% | 82% | 83.6% | 39.6% | 38.1% | 56.9% | 51.1% | 67.4% | 51.8% | 79.8% | 41.2% | 75.4% | 79.8% | 65.7% | 69.7% | -2.36% (active) | 82.9% | 81.1% | 62.7% |
| COc1ccc(NC(=S)N/N=C/c2ccccc2SSCCC(=O)OC[C@H]2O[C@H](O)[C@H](O)[C@@H](O)[C@@H]2O)cc1 | 67.2% | 88.2% | 52.5% | 45.8% | 26.6% | 104% | 58.4% | 55.1% | 89.7% | 100% | 83.9% | 51.6% | 72.7% | 71.1% | 104% | 61.1% | 59.1% | 91.7% | 98.4% | 47.8% |
| COc1ccc(C2C(C#N)=C(N)Oc3c2sc2c(F)cccc32)cc1 (stereo not given) | 34.6% | 76% | 50% | 22.9% | 11.6% | 41.7% | 6.47% (active) | 36.7% | 29.4% | 5.98% (active) | 17.3% | 9.11% (active) | 65.4% | 41% | -8.26% (active) | 42.6% | 20.2% | 1.03% (active) | 64.9% | -15.6% (active) |
| CC/C=C\C[C@H]1CC=C2C(=O)C=C[C@@H]2CC=CCCCC(=O)O[C@@H](CCCCC)CC=C2C(=O)C=C[C@@H]2CC=CCCCC(=O)O[C@@H](CCCCC)CC=C2C(=O)C=C[C@@H]2CC=CCCCC(=O)O[C@@H](CCCCC)CC=C2C(=O)C=C[C@@H]2CC=CCCCC(=O)O1 | 4.69% [7.9 µM] (active) | 74.6% [7.9 µM] | 85.7% [7.9 µM] | 8.97% [7.9 µM] (active) | 30.4% [7.9 µM] | 7.82% [7.9 µM] (active) | -16.2% [7.9 µM] (active) | 39% [7.9 µM] | 23% [7.9 µM] | -26.7% [7.9 µM] (active) | 20.4% [7.9 µM] | 7.46% [7.9 µM] (active) | 26.2% [7.9 µM] | -11.1% [7.9 µM] (active) | -4.76% [7.9 µM] (active) | 12.5% [7.9 µM] | 53.7% [7.9 µM] | 1.99% [7.9 µM] (active) | 54.4% [7.9 µM] | -3.08% [7.9 µM] (active) |
